Measured values taken from PubChem BioAssay (NCI).
This is part of a sample that, as a whole, favours compounds with a hit. Of some 83,000 tested, about 20% had one in any assay.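 Treatment: one concentration, 48 hours, 96-well format. Scoring: percent growth, with anything below 10 considered active.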 A number with no mark means an inactive call. Active and inactive are the calls of the source.

These molecules were tested on BT-549 breast (assay: NCI-60 one-dose screen, 48 h (100 = growth as untreated, 0 = no growth, -100 = all killed)). Conditions: 10 µM.

For N#CSCC1CC(O)(c2ccccc2)CC(c2ccc(Cl)cc2)O1 (stereo not drawn), the growth was -11.5% (active).
In the case of CCOCCOCCOCCOCCOCCOCCOCCOCCOCCO (tested in a mixture with another compound), the growth is reported as -52.7% (active).

Point of comparison: ClC(Cl)(Cl)c1nc2nccnc2[nH]1, growth 103%. Against it:
- CS(=O)(=O)Nc1cccc(-c2cc(-c3ccccc3Cl)c(C#N)c(N)n2)c1 — lower, 37.1%
- O=C(/C=C/c1cc2ccccc2[nH]c1=O)c1ccc2c(c1)OCO2 — lower, 84.2%
- CC(C)(Cl)CCC1=C(Cl)C(=O)c2ccccc2C1=O — lower, 66.5%
- O=C1C(c2ccccc2)C2C=CC(C2)N1O (stereo not drawn) — higher, 136%
- CC(C)(C)NC/C(=C\c1ccccc1)C(=O)c1ccccc1 — lower, 15.8%
- NC(=O)c1ccc(-c2cccc3c(=O)nc(N4CCOCC4)oc23)cc1 — lower, 98.1%
- COC(=O)C1(C)Cc2cc(OC(C)=O)c(OC(C)=O)cc2N1 (stereo not drawn) — lower, 98.8%
- CC(=O)c1nc2ccccc2n1CCN1CCN(C)CC1 — lower, 48.1%
- Nc1nccc(Nc2ccccc2)n1 — the same, 103%
- COc1cc(C2CC(c3ccc(Nc4ccnc5cc(Cl)ccc45)cc3)=NN2c2ccc(Cl)cc2)cc(OC)c1OC (stereo not drawn) — lower, 68.4%
- COc1cc(-c2cc(-c3cc4c([nH]c5ccccc54)c(-c4cc(OC)c(OC)c(OC)c4)n3)cc(-c3ccccc3)n2)cc(OC)c1OC — lower, 66.6%
- COc1ccc(-c2nsc3c2NC(=O)CC3c2ccc(F)cc2)cc1 (stereo not drawn) — lower, 28%
- COc1ccc(-c2cc(/C=C3\C(=O)Nc4ccc(Cl)cc43)[nH]n2)cc1OC — lower, 99.7%
- CCOC(=O)C1CCc2c(ccc3ccccc23)N1CCC#N (stereo not drawn) — lower, 96%
- CN(C)Cc1cn(-c2ncc(-c3ccc(C(F)(F)F)cc3)c(NC3CCCCCC3)n2)nn1 — lower, 94.6%
- O=C(CSSCC(=O)c1ccc(Cl)cc1)c1ccc(Cl)cc1 — lower, 84.9%
- COc1ccc2c(c1)/C(=C\c1c[nH]c3ccc(OC)cc13)C(=O)N2 — lower, 57.7%
- Cc1cc(N(CCCNc2ccnc3cc(Cl)ccc23)Cc2cccs2)nc(Cl)n1 — lower, 33.7%
- COc1ccc(-c2nc3sc(C4CC4)nn3c2/C=C2/C(=O)Nc3ccc(OC)cc32)cc1 — lower, 40.1%
- COc1cc(-c2cc(/C=C/C(=O)c3ccc4c(c3)OCO4)[nH]n2)cc(OC)c1OC — lower, 60.9%
- CC[C@H](C)C(=O)O[C@H]1CCC=C2C=C[C@H](C)C(CCC3C[C@@H](O)CC(=O)O3)[C@H]21 (stereo partly drawn) — lower, 78.2%

Each molecule was assayed on MDA-MB-435 melanoma in the same assay as above. Conditions: 10 µM.

In the case of COc1ccc(S(=O)(=O)Nc2c(/C=C\c3cc(OC)c(OC)c(OC)c3)ccc(OC)c2O)cc1, the growth is reported as -39.4% (active).
With COc1ccc(-c2nn(-c3cccc(NC(=O)c4cc(C(F)(F)F)cc(C(F)(F)F)c4)c3)cc2-c2ccncc2)cc1Cl the growth was 6.11% (active).
With N#CSCC1CC(O)(c2ccccc2)CC(c2ccc(Cl)cc2)O1 (stereo not drawn) the growth was 3.01% (active).
With CS(=O)(=O)Nc1cccc(-c2cc(-c3ccccc3Cl)c(C#N)c(N)n2)c1 the growth was -45.8% (active).
In the case of CC(C)(C)NC/C(=C\c1ccccc1)C(=O)c1ccccc1, the growth is reported as 4.28% (active).
For CC(=O)c1nc2ccccc2n1CCN1CCN(C)CC1, the growth was -80.2% (active).
For COc1cc(C2CC(c3ccc(Nc4ccnc5cc(Cl)ccc45)cc3)=NN2c2ccc(Cl)cc2)cc(OC)c1OC (stereo not drawn), the growth was 8.05% (active).
For COc1cc(-c2cc(-c3cc4c([nH]c5ccccc54)c(-c4cc(OC)c(OC)c(OC)c4)n3)cc(-c3ccccc3)n2)cc(OC)c1OC, the growth was -1.18% (active).
With COc1ccc(-c2nsc3c2NC(=O)CC3c2ccc(F)cc2)cc1 (stereo not drawn) the growth was -56.1% (active).
For COc1ccc2c(c1)/C(=C\c1c[nH]c3ccc(OC)cc13)C(=O)N2, the growth was -11.5% (active).

Point of comparison: N=c1nc(N)ncn1-c1ccccc1, growth 107%. Against it:
- Cc1cn(C2CCCCO2)c(=O)nc1NO (stereo not drawn) — lower, 97.6%
- CCCCCCCNc1nc(C=O)ncc1-c1ccc(C(F)(F)F)cc1 — lower, 100%
- C/C(N)=C(\C#N)C(=O)c1ccccc1 — lower, 100%
- CC1CC(=O)OC(C)C1 (stereo not drawn) — lower, 96.7%
- Cc1cc(=O)n2nnc3c4ccccc4ccc3n12 — lower, 104%
- Cc1ccc(S(=O)(=O)OCCN(CCOS(=O)(=O)c2ccc(C)cc2)c2c[nH]c(=O)[nH]c2=O)cc1 — lower, 103%
- O=C(Nc1ccc(Cl)cc1)N1NC(c2ccc(Cl)cc2)C=C1c1ccccc1 (stereo not drawn) — lower, 103%
- CCn1cc(C(=O)O)c(=O)c2cnc(N3CCCC3)nc21 — lower, 94.2%
- COc1ccc(C2=Nc3c(C)nn(-c4ccccc4)c3NC(c3ccc(Oc4ccnc5cc(Cl)ccc45)c(OC)c3)C2)cc1 (stereo not drawn) — lower, 80.4%
- Cn1c(N)c(N=Nc2ccc(S(=O)(=O)Nc3nccs3)cc2)c(=O)n(C)c1=O — lower, 101%
- COc1cc(-c2nc(-c3nnc(-c4ccccc4Cl)o3)c3ccccn23)cc(OC)c1OC — lower, 100%
- COc1ccc(-c2nc3sc(-c4ccc(OC)cc4)c(-c4ccc(OC)cc4)n3c2/C=C/c2ccc(C(C)C)cc2)cc1 — lower, 98.7%
- O=C(/C=C/c1cc2ccccc2[nH]c1=O)c1ccc2c(c1)OCO2 — lower, 95.7%
- CC(C)(Cl)CCC1=C(Cl)C(=O)c2ccccc2C1=O — lower, 66.4%
- O=C1C(c2ccccc2)C2C=CC(C2)N1O (stereo not drawn) — the same, 107%
- NC(=O)c1ccc(-c2cccc3c(=O)nc(N4CCOCC4)oc23)cc1 — the same, 107%
- COC(=O)C1(C)Cc2cc(OC(C)=O)c(OC(C)=O)cc2N1 (stereo not drawn) — lower, 73.9%
- Nc1nccc(Nc2ccccc2)n1 — the same, 107%
- ClC(Cl)(Cl)c1nc2nccnc2[nH]1 — lower, 102%
- COc1ccc(-c2cc(/C=C3\C(=O)Nc4ccc(Cl)cc43)[nH]n2)cc1OC — lower, 91.5%
- CCOC(=O)C1CCc2c(ccc3ccccc23)N1CCC#N (stereo not drawn) — lower, 35.6%
- CN(C)Cc1cn(-c2ncc(-c3ccc(C(F)(F)F)cc3)c(NC3CCCCCC3)n2)nn1 — lower, 95.2%
- O=C(CSSCC(=O)c1ccc(Cl)cc1)c1ccc(Cl)cc1 — lower, 47.9%
- Cc1cc(N(CCCNc2ccnc3cc(Cl)ccc23)Cc2cccs2)nc(Cl)n1 — lower, 48.9%
- COc1ccc(-c2nc3sc(C4CC4)nn3c2/C=C2/C(=O)Nc3ccc(OC)cc32)cc1 — lower, 61.6%
- COc1cc(-c2cc(/C=C/C(=O)c3ccc4c(c3)OCO4)[nH]n2)cc(OC)c1OC — lower, 31.2%
- CC[C@H](C)C(=O)O[C@H]1CCC=C2C=C[C@H](C)C(CCC3C[C@@H](O)CC(=O)O3)[C@H]21 (stereo partly drawn) — lower, 84.4%
- CCOCCOCCOCCOCCOCCOCCOCCOCCOCCO (tested in a mixture with another compound) — lower, 19.4%
